In PubChem BioAssay one finds z-score data, which are given here for 14 compounds.

Calls of active or inactive are those of the source.

Assay [1] can be described thus: compound effects on lung adenocarcinoma cell viability – A549, calcein-AM fluorescence, 48 h, basal, profiling panel (AID 1162). The note with it: higher = more signal.
A short description of assay [2]: compound effects on differentiated 3T3-L1 adipocyte viability – cell-based, 3T3-L1 adipocytes, calcein-AM fluorescence, 48 h, basal, profiling panel (AID 1163). Conditions: 3T3-L1 adipocytes viability, higher = more signal.
A short description of assay [3]: compound effects on hepatocellular carcinoma cell viability – HepG2, calcein-AM fluorescence, 48 h, basal, profiling panel (AID 1164). The note with it: higher = more signal.
The nature of assay [4]: compound effects on multiple myeloma cell viability – MM1S, calcein-AM fluorescence, 48 h, basal, profiling panel (AID 1165).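 Note: viability of MM1S multiple myeloma cells under basal unstimulated conditions.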 The note with it: higher = more signal.
Assay [5] is described as follows: calcein-AM signal in unstimulated myeloma cells – cell-based, calcein-AM fluorescence, 48 h, PK04 Diversity Set, profiling panel (AID 1166).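 Note: cells grown under basal conditions without added stimulus.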 Conditions: RPMI8226 myeloma viability, higher = more signal.
The nature of assay [6]: JC-1 mitochondrial signal, unstimulated HepG2 cells – cell-based, JC-1 fluorescence, 24 h, 100 nL compound, profiling panel (AID 1167). The note with it: HepG2 mitochondrial potential, higher = more signal.
A short description of assay [7]: JC-1 mitochondrial signal, unstimulated adipocytes – cell-based, JC-1 fluorescence, 3T3-L1 adipocytes, 24 h, 100 nL compound, profiling panel (AID 1168). The note with it: JC-1 mitochondrial fluorescence, higher = more signal, called active from +8 up or from −8 down.
Assay [8] can be described thus: JC-1 mitochondrial signal, unstimulated myeloma cells – cell-based, JC-1 fluorescence, RPMI8226, 24 h, 100 nL compound, profiling panel (AID 1169). Conditions: JC-1 mitochondrial potential fluorescence, higher = more signal.
Assay [9] is described as follows: JC-1 mitochondrial signal, unstimulated MM1S myeloma – cell-based, JC-1 fluorescence, 24 h, 100 nL compound, profiling panel (AID 1170). Conditions: MM1S mitochondrial potential, higher = more signal.
The nature of assay [10]: resazurin metabolic signal in A549 cells – cell-based, resazurin fluorescence, 24 h, PK04 Diversity Set, profiling panel (AID 1171). The note with it: A549 viability, higher = more signal, called active from +8 up or from −8 down. (The colour change of resazurin is a common sign of viable cells or microbes.)
Note: test concentration not given here.

For the compound `CCOC(=O)[C@H](Cc1ccccc1)NC(=O)CCC1CC(OC(=O)NCc2cccc3ccccc23)CC2(CCCC(COC(=O)NCC3CCCCC3)O2)O1` (stereo not given in full), the z-score in assay [1] was 0.391; in assay [2], 0.146; in assay [3], -0.574; in [4], -0.0497; in assay [5] it was -0.68; in assay [6], -0.00703. Also, the z-score in assay [7] was -0.00973 (inactive); in [8] it was -0.198; in assay [9], -0.296; in assay [10], 0.684 (inactive).
With `CON(C)C(=O)c1nnc2c(n1)[nH]c1ccccc12`, the z-score in assay [1] is -0.681; in assay [2], 0.764; in [3], 0.429; in [4], -0.342; in assay [5], -0.0375; in assay [6] it was -0.88. The z-score was 0.471 (inactive) in assay [7], -0.886 in assay [8], 0.0753 in assay [9] and 0.447 (inactive) in [10].
Turning to `CC(=O)OC[C@H]1O[C@@H](ON=C2[C@H]3CCn4c(=O)n(-c5ccccc5)c(=O)n4[C@H]3[C@H](O)[C@@H]3O[C@H]23)[C@H](OC(C)=O)[C@@H](OC(C)=O)[C@@H]1OC(C)=O`, the z-score in [1] was -0.0311; in assay [2] it was -1.14; in assay [3], 0.707; in assay [4], -0.0928; in assay [5], -0.105; in assay [6] it was -0.506. Also, the z-score in assay [7] was -0.0849 (inactive); in assay [8], -0.0535; in assay [9], -0.64; in [10], -0.713 (inactive).
In the case of `CCN1C(=O)[C@H]2[C@H]3[C@H](O)[C@H](O)CC(=NO[C@@H]4O[C@H](COC(C)=O)[C@@H](OC(C)=O)[C@H](OC(C)=O)[C@H]4OC(C)=O)[C@@H]3CC[C@H]2C1=O`, the z-score in assay [1] was 0.13; in assay [2], -0.81; in [3], -0.145; in assay [4], -1.29; in assay [5], -1.05; in assay [6] it was -0.611. Also, the z-score in assay [7] was -1.51 (inactive); in [8], 0.69; in [9], -0.654; in assay [10], -0.959 (inactive).
With `CC1(C)O[C@H]2OC([C@H](O)CON3C(=O)c4ccccc4C3=O)[C@H](O)[C@H]2O1` (stereo not given in full), the z-score was 0.23 in assay [1]; 0.0217 in assay [2]; 0.0029 in assay [3]; -0.963 in assay [4]; -0.486 in assay [5]; -0.249 in assay [6]. Moreover, the z-score is -0.143 (inactive) in [7], -0.484 in [8], 0.658 in assay [9] and 0.368 (inactive) in [10].
Turning to `CCN1C(=O)[C@H]2[C@H]3[C@H](O)[C@H](O)CC(=NOC(C)CN4CCCc5nc(C)c(C)cc54)[C@@H]3CC[C@H]2C1=O` (stereo not given in full), the z-score in assay [1] was 0.355; in [2] it was -0.769; in assay [3], -0.283; in assay [4], -1.78; in [5] it was -0.99; in assay [6] it was 0.128. Besides, the z-score is -0.886 (inactive) in assay [7], 0.534 in assay [8], -0.902 in assay [9] and -0.696 (inactive) in [10].
For `CC(=O)OC[C@H]1O[C@H](CCON=C(C)C)C=C[C@@H]1OC(C)=O`, the z-score in assay [1] was 0.191; in assay [2] it was 0.0363; in assay [3], -0.0004; in [4], -0.719; in assay [5] it was -1.12; in [6] it was -0.331. Also, the z-score in [7] was -0.681 (inactive); in assay [8], 0.636; in [9], -0.57; in [10], -0.426 (inactive).
As for `CC(C)=CCCC(C)=CCON=C1[C@H]2CCn3c(=O)n(-c4ccccc4)c(=O)n3[C@H]2[C@H](O)[C@@H]2O[C@H]12`, the z-score in assay [1] is -0.603; in assay [2], -0.141; in assay [3], -0.838; in [4], -2.89; in [5] it was -1.47; in assay [6], -1.07. The z-score in assay [7] is -0.462 (inactive); in assay [8], -0.247; in [9] it was -1.81; in [10], -1.33 (inactive).
In the case of `COc1ccc(OC[C@@H](CO)OC)cc1`, the z-score is 0.677 in assay [1]; 0.363 in [2]; 0.647 in [3]; 0.124 in assay [4]; -0.342 in assay [5]; -0.15 in assay [6]. Further, the z-score in assay [7] is -0.321 (inactive); in assay [8], 0.104; in [9], 0.674; in assay [10] it was -0.551 (inactive).
Consider `CCOC(=O)[C@H](CC(C)C)NC(=O)CCC1CC(OC(=O)NCCc2ccc(F)cc2)CC2(CCCC(COC(=O)NCc3cccc4ccccc34)O2)O1` (stereo not given in full), for which the z-score was -0.491 in assay [1]; -0.679 in assay [2]; -2.03 in assay [3]; -3.43 in assay [4]; -3.14 in [5]; 0.26 in assay [6]. Further, the z-score is -0.0268 (inactive) in assay [7], 0.219 in [8], -1.56 in assay [9] and 1.15 (inactive) in [10].
In the case of `O=C1C2=CC[C@H]3C(=O)N(Cc4ccccc4)C(=O)[C@H]3[C@H]2[C@H](O)[C@@H]2O[C@H]12`, the z-score in [1] is -0.77; in assay [2], -0.238; in [3] it was -4.47; in [4] it was -3.28; in assay [5] it was -3.83; in assay [6], -2.12. In addition, the z-score in assay [7] was 1.02 (inactive); in assay [8], -1.05; in assay [9], -2.91; in [10] it was 0.152 (inactive).
As for `C#CCCCON=C1C[C@@H](O)[C@@H](O)[C@@H]2[C@@H]3C(=O)N(C4CCCCC4)C(=O)[C@@H]3CC[C@@H]12`, the z-score in assay [1] was -0.205; in assay [2] it was -0.117; in [3], -0.139; in assay [4], 0.183; in [5] it was -1.94; in assay [6], -1.32. The z-score was -0.462 (inactive) in assay [7], -0.0811 in [8], 0.431 in assay [9] and -0.255 (inactive) in assay [10].
As for `CCCCOC(OCCCC)C(O)CSc1ccc2ccccc2c1` (stereo not given), the z-score in assay [1] was -1.28; in assay [2] it was -0.809; in [3], 0.0428; in assay [4], -2.77; in assay [5], -1.04; in assay [6], -0.36. Also, the z-score is -0.239 (inactive) in assay [7], 0.591 in assay [8], -0.285 in [9] and -0.911 (inactive) in [10].
In the case of `CC(=O)OC[C@H]1O[C@H](CC=NO[C@@H](C)c2cn([C@H](CO)Cc3ccccc3)nn2)C=C[C@@H]1OC(C)=O`, the z-score was -1.04 in assay [1]; -0.0628 in assay [2]; -0.453 in assay [3]; 0.548 in assay [4]; -0.812 in [5]; -0.174 in [6]. For the same compound, the z-score in [7] is -0.538 (inactive); in assay [8], 0.15; in [9], -0.76; in [10], 0.095 (inactive).
